D3 ag: qHTS of D3 Dopamine Receptor Agonist: qHTS; max activation, %; D3R DiscoveRx beta-arrestin cells, luminescence, 90 min; 410,000 compounds, 0.58% hits; AID 652048, 2013; in the data active = max activation above about 30%; also: 0% is about no effect
Target sequence (P35462 whole entry, looked up): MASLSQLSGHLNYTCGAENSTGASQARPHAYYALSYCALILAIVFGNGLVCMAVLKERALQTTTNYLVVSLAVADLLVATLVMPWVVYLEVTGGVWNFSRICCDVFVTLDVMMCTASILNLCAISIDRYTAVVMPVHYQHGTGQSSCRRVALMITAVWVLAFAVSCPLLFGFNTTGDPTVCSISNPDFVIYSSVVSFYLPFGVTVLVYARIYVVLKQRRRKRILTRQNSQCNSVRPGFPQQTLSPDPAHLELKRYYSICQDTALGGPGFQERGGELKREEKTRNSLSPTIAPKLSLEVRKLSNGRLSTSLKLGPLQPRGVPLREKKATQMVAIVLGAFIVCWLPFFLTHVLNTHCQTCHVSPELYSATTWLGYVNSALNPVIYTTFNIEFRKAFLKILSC
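Agonist mode: compounds and dopamine controls were applied to plated cells for 90 min at 37 degrees C after an overnight attachment at 1500 cells/well. Luminescent read-out followed 30 - 60 minutes at room temperature with DiscoveRx detection reagent.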
ClpP mod: qHTS Assay for Activators of ClpP. ATP-dependent Clp protease proteolytic subunit (Bacillus subtilis (strain 168)), P80244. purified B. subtilis ClpP, FRET peptide cleavage, 20 min. Potency, µM (titrated, usually from 57.5 µM), for inactives: at the top dose activity change, negative = active. 340,000 compounds, 1.9% hits; active = well fitted falling curve with a large enough effect; inconclusive = small, poorly fitted or top-dose-only effect; inactive = no such curve, though single readings can be large or run the other way; also: potency is read from the fitted curve at half-maximal effect; the source files actives as falling curves though it sought activators and does not explain the sign; nearly all actives have a fitted effect of over 65% in size
Target sequence (P80244 whole entry, looked up): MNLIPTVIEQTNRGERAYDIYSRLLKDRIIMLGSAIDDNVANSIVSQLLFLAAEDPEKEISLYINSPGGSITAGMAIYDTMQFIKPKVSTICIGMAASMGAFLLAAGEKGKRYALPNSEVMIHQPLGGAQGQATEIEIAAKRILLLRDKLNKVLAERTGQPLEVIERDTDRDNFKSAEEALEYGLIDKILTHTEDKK
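FRET quenching reversal measured ClpP activation: 10 microg/mL B. subtilis ClpP at pH 8 with the FRET-FV decapeptide, read at 430 nm after 320 nm excitation. The 20-min minus 0-min signal was scaled between DMSO/no-enzyme wells and ADEP (5.8 microM final).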
DT40 TDP1 no CPT: qHTS for Inhibitors of human tyrosyl-DNA phosphodiesterase 1 (TDP1): qHTS in cells in absence of CPT. DT40 Tdp1-/- hTDP1 cells, no CPT, ATP luminescence, 48 h. Potency, µM (highest dose often 46.2 µM), for inactives: top-dose activity change, negative = growth inhibition, hits mostly inhibitors. 420,000 compounds, 15% hits. AID 686978, 2013; also: potency is read from the fitted curve at half-maximal effect; % is scaled to controls: 0 for no effect and ±100 for the full control effect; nearly all actives have a fitted effect of over 55% in size
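Compound effects on proliferation are scored in DT40 Tdp1-/-;hTDP1 cells in the absence of CPT. ATP levels (CellTiter-Glo luminescence) are recorded after a ≥48 hr, 37 °C incubation.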
DRD3 antagonist: qHTS of D3 Dopamine Receptor Antagonist: qHTS. D(3) dopamine receptor (Homo sapiens), P35462. D3R cells, DiscoveRx beta-arrestin luminescence, antagonist mode; hits give low values. max response, negative = inhibition, %. 360,000 compounds, 2.5% hits. AID 652054, 2013; in the data active = max response below about -50%; inconclusive = no clear call, values can overlap the other calls; also: % is scaled to controls: 0 for no effect and ±100 for the full control effect
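Cells expressing the human receptor were seeded at 1500 cells/well, incubated overnight at 37 degrees C in 5% CO2, then exposed to library compounds with dopamine controls for 90 minutes at 37 degrees C before luminescent detection.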
IL1B secr inh: qHTS for Inhibitors of Inflammasome Signaling: IL-1-beta AlphaLISA Primary Screen; THP-1 LPS/ATP IL-1B secretion, AlphaLISA, 16 h; hits give low values; activity change, % at 57.5 µM; 360,000 compounds, 4.7% hits; in the data active = activity change below about -50%; inconclusive = mostly about -30% to -49%; also: % is scaled to controls: 0 for no effect and ±100 for the full control effect
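THP-1 cells pretreated 1 hr with compounds (up to 57.5 uM final), then stimulated with LPS (250 ng/mL final) plus ATP (1.25 mM final); secreted IL-1B measured by AlphaLISA after 16 hr, decreased signal indicating inhibition.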
TDP1 cell CPT: qHTS for Inhibitors of human tyrosyl-DNA phosphodiesterase 1 (TDP1): qHTS in cells in presence of CPT; chicken DT40 Tdp1-/-;hTDP1 cells + 20 nM CPT, ATP luminescence, 48 h; Potency, µM (series often up to 46.2 µM), inactives show at the top dose activity change, negative = growth inhibition, most hits filed as inhibitors; 420,000 compounds, 12% hits; also: potency is read from the fitted curve at half-maximal effect; % is scaled to controls: 0 for no effect and ±100 for the full control effect; nearly all actives have a fitted effect of over 55% in size
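Chicken DT40 Tdp1-/- cells stably complemented with human TDP1 were seeded at 400 cells/well in medium containing 20 nM camptothecin, exposed to pin-transferred compounds, and grown at 37 °C for at least 48 hr. Viability was read as ATP luminescence.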
* = called active by the depositor; ? = inconclusive; . = no result shown; [ ] = another dose, or the depositor's remark. A selection: hits, their analogues and other compounds. The true share with any hit is near 21%. Unless noted, calls follow the shape of the dose curve; as a rule, active = well fitted inhibition curve with a large enough effect; inconclusive = small, poorly fitted or top-dose-only effect; inactive = flat fitted curve, though single readings scatter.

SMILES	D3 ag	ClpP mod	DT40 TDP1 no CPT	DRD3 antagonist	IL1B secr inh	TDP1 cell CPT
Cc1onc(-c2c(F)cccc2Cl)c1C(=O)OCC(=O)c1c[nH]c2ccccc12	-3.6	.	18.4µM*	-0.3	-52.2*	?
Cc1ccc(S(=O)(=O)NC(C)(C)C)cc1C(=O)OCC(=O)N1CCCC1=O	5.2	0.6%	-6.4%	18.7	1.5	-20.3%
CC(=O)[C@H]1CCC2C3CC=C4C[C@@H](O)CC[C@]4(C)C3CC[C@@]21C (some centres not stated)	20.0	.	?	45.5	16.9	18.4µM*
O=C(O)CNS(=O)(=O)Cc1ccccc1	0.1	-2.2%	10.0%	4.9	-15.6	25.9%
CC(C)c1cc(C(=O)NC(C)c2ccccc2)no1 (configuration not stated)	2.2	-0.3%	-5.7%	.	.	0.0%
Cc1nn(-c2ccc(N3CCCC3)nn2)c(C)c1CCC(=O)N1CCN(c2ccc(F)cc2)CC1	4.0	0.4%	?	.	.	14.6µM*
CCOc1ccccc1C(=O)N/N=C/c1coc2ccc(C)cc2c1=O	-4.9	118.2%	?	-13.2	85.1	18.4µM*
Cc1ccccc1/C(=N\S(=O)(=O)c1ccc(Br)cc1)Nc1ccccc1	1.1	2.2%	14.6µM*	11.1	-6.0	?
O=C(Nc1cccc(Cl)c1N1CCOCC1)c1ccco1	-3.1	.	?	8.2	?	?
CC1=C(C(=O)Nc2ccccc2C)C(c2ccncc2)n2nc(SCc3ccccc3)nc2N1 (configuration not stated)	-5.8	-3.9%	-8.5%	.	.	-11.3%
CN(C)c1ccc(Nc2nc(N)c([N+](=O)[O-])c(N3CCOCC3)n2)cc1	2.5	-4.6%	25.9µM*	22.6	-86.7*	?
CCN1CCCC1CN(Cc1cc2ccc(C)cc2[nH]c1=O)C(=S)Nc1ccc(OC)cc1 (configuration not stated)	-8.4	1.5%	5.17µM*	-63.9*	-106.5*	?
CC(C)=CCN1CCN(Cc2cn(C(C)C)c3ccccc23)CC1CCO (configuration not stated)	-17.1	-3.4%	23.1µM*	2.0	-3.9	18.4µM*
O=C(N/N=C/c1ccc2c(c1)OCO2)c1ccn(Cc2ccc(Cl)cc2)n1	-12.8	28.2µM*	-3.9%	?	-5.6	-14.2%
Cc1ccc(C(C(=O)NCCc2ccccc2)N(C(=O)c2csnn2)C2CC2)cc1 (configuration not stated)	-5.2	-10.7%	?	-6.3	-5.6	-15.0%
COc1cccc(NC(=O)/C=C/c2ccc(S(=O)(=O)N3CCOCC3)cc2)c1	6.4	-4.8%	?	-4.4	-8.4	18.4µM*
CC1=NOC(=O)/C1=C\c1ccc2c(c1)OCO2	6.0	.	14.6µM*	17.4	-96.5*	?
C=CCn1c(CCCNC(=O)C(C)(C)C)nc2ccccc21	5.1	0.1%	?	1.0	24.1	?
Cc1ccccc1-c1nc(P(=O)(c2ccccc2)c2ccccc2)c(N2CCOCC2)o1	8.0	-26.2%	?	-21.2	-66.6*	?
Cc1[nH]n(-c2ccccc2)c(=O)c1C(=O)Nc1ccccc1	3.9	.	16.4µM*	10.8	14.1	8.2µM*
CCc1ccc(/C=N/NC(=O)c2c[nH]c3ccccc23)s1	-16.8	-4.6%	-20.1%	-23.3	?	20.6µM*
CCOC(=O)c1ccc(NC(=O)COc2cc3oc(=O)c(CC(C)O)c(C)c3cc2Cl)cc1 (configuration not stated)	10.5	-7.1%	25.9%	4.9	-19.5	-24.7%
CCOc1ccc(C2C(C(=O)OC)=CN(C(C)c3ccccc3)C=C2C(=O)OC)cc1 (configuration not stated)	-7.0	4.1%	20.6µM*	-12.0	-8.7	?
O=C(CN1c2cccc3cccc(c23)S1(=O)=O)N1CCCCC1	-0.5	-23.7%	-0.6%	-9.3	0.0	-6.5%
Clc1ccccc1-c1nc2ccccc2[nH]1	-10.3	.	-10.2%	-4.1	-6.2	6.9%
SMILES	D3 ag	ClpP mod	DT40 TDP1 no CPT	DRD3 antagonist	IL1B secr inh	TDP1 cell CPT
CC1(C)CC(=O)c2c(oc3c(Cl)cc(NS(=O)(=O)c4ccc(Br)cc4)cc23)C1	3.5	-0.6%	-22.2%	.	.	2.6%
Cc1ccc(NC2CCCCC2NS(=O)(=O)c2ccccc2)c(C)c1 (configuration not stated)	-1.2	-1.5%	-12.1%	0.0	18.9	?
Cc1csc(NC(=O)CN2C(=O)c3ccccc3C2=O)c1C(N)=O	-4.0	0.0%	-1.1%	19.2	0.0	23.7%
COc1cc(CN2CCCC(C)C2)ccc1OCc1ccccc1 (configuration not stated)	-11.8	-1.9%	?	-61.9*	-21.0	-29.0%
CC1=CC(=O)C2=C(C)C[C@@H]3OC(=O)[C@@H](C)[C@H]3C=C12	.	.	7.2%[9.04 µM]	.	.	8.7%[9.04 µM]
CCN(c1ccccc1)S(=O)(=O)c1ccc(Cl)c(NC(=O)CN(C)Cc2cccc(F)c2)c1	-8.4	3.7%	18.4µM*	-8.3	0.0	16.4µM*
COC(=O)c1ccccc1-c1cc(C)cc2c1OC(CNC(=O)c1cc(C)on1)C2 (configuration not stated)	.	.	?	.	.	-8.5%[9.04 µM]
CCC(C)n1c(OC)nc2c1c(=O)n(C)c(=O)n2C (configuration not stated)	11.4	.	?	15.3	12.5	23.1µM*

High-throughput results: PubChem BioAssay, National Center for Advancing Translational Sciences (NCATS)
